Measured values from PubChem BioAssay (Tox21).
Records with an inconclusive call do not appear. The source made the active and inactive calls. Unless noted, calls follow the shape of the full dose curve.

Experiments:
[1] = Nuclear factor erythroid 2-related factor 2/antioxidant responsive element (Nrf2/ARE) small molecule agonists: qHTS cell viability counter screen in human keratinocytes (AID 1919968; active = well fitted curve in the direction sought with a large enough effect in the repeat runs; an effect the other way counts as inactive or inconclusive; also: nearly all actives have a fitted effect of over 55% in size; also: potency is read from the fitted curve at half-maximal effect)
Procedure, shortened: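 In human HaCaT keratinocytes stably expressing an ARE-driven luciferase, compound exposure lasted 23 h at 37 C under 5% CO2. Viable cells are quantified with a protease-based fluorogenic reagent (CellTiter-Fluor) read 1 h after addition.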

[2] = target: Gonadotropin-releasing hormone receptor (Homo sapiens) (UniProt P30968); test: Human gonadotropin-releasing hormone receptor (GnRHR) small molecule agonists, calcium flux assay in GnRHR-HEK293 cells (AID 1920063); also: nearly all actives have a fitted effect of over 35% in size
Chain of Gonadotropin-releasing hormone receptor (Homo sapiens) (P30968 whole entry, looked up): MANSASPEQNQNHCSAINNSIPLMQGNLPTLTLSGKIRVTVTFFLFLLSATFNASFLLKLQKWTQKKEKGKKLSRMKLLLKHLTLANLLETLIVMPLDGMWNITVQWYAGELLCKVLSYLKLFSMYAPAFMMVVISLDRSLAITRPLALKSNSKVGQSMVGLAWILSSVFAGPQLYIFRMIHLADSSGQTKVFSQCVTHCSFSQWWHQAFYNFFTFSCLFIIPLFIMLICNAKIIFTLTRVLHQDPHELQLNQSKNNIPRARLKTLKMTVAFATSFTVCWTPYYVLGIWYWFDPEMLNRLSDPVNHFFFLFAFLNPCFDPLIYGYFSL
Procedure, shortened: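 Intracellular calcium rise is the read-out: engineered human GnRHR HEK293 cells, dye-loaded, are exposed to DMSO-dissolved compounds and fluorescence at Ex/Em 480/540 is tracked for 3 min.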

[3] = G protein-coupled receptor (GPCR) small molecule agonists, calcium flux assay: HEK293 wild type cell line counter screen (AID 1920065)
Procedure, shortened: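 Fluorescence intensity signals activation. After overnight (18 h) culture and a 1 h calcium dye load at 37 C, compounds are added by pin tool and the plate read at 480/540 nm for 3 min in 1 s steps.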

[4] = p53 small molecule agonists, cell-based qHTS assay with human liver microsomes (AID 1963577);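 also: p53 response element beta-lactamase reporter cells with liver microsomes plus NADPH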
Procedure, shortened: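 16 h, 37 C exposure of p53RE-bla cells to compounds with human liver microsomes and NADPH (0.5 mg/mL final each); detection via LiveBLAzer mixture, 2 h dark at room temperature.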

[5] = p53 small molecule agonists, cell-based qHTS assay with rat liver microsomes (AID 1963578)
Procedure, shortened: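 With rat liver microsomes and NADPH present (0.5 mg/mL final each), p53RE-bla cells are treated with compound for 16 h at 37 C. LiveBLAzer detection mixture is then applied for 2 h at room temperature in the dark.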

[6] = p53 small molecule agonists, cell-based qHTS assay with human liver microsomes: qHTS cell viability counter screen (AID 1963579); also: nearly all actives have a fitted effect of over 45% in size
Procedure, shortened: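 In this multiplexed counter screen, the reporter plates were subsequently treated with CellTiter-Glo so that cell viability, reflected by luminescence, could be recorded for p53RE-bla cells dosed 16 h with compounds under microsomal activation (HLM and NADPH).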

[7] = p53 small molecule agonists, cell-based qHTS assay with rat liver microsomes: qHTS cell viability counter screen (AID 1963580); also: nearly all actives have a fitted effect of over 45% in size
Procedure, shortened: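 After the beta-lactamase ratio was read, CellTiter-Glo was added to the same wells and luminescence measured at 30 min; cells had been treated 16 h at 37 C with compounds, rat liver microsomes and NADPH (0.5 mg/mL final each).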

[8] = p53 small molecule agonists, cell-based qHTS assay: qHTS cell viability counter screen (AID 1963581); also: nearly all actives have a fitted effect of over 45% in size
Procedure, shortened: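 Luminescence from CellTiter-Glo, reflecting ATP content, serves as the cytotoxicity measure; it is taken after the 2 h reporter substrate step in HCT-116 p53RE-bla cells dosed for 16 h at 37 C.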

[9] = p53 small molecule agonists, cell-based qHTS assay (AID 1963582; active = well fitted activation curve with a large enough effect in the signal ratio in the repeat runs, not every such curve was filed as active; the % refers to the signal ratio)
Procedure, shortened: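 After plating, p53RE-bla cells sat 5 h in the incubator; compounds or DMSO vehicle were pinned in; a 16 h incubation at 37 C followed; FRET substrate was added and, 2 h later at RT, fluorescence was measured.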

[10] = target: 5-hydroxytryptamine receptor 2A (Homo sapiens) (UniProt P28223); test: 5-hydroxytryptamine receptor 2A (HTR2A) small molecule antagonists, cell-based qHTS assay (AID 1963586); also: nearly all actives have a fitted effect of over 45% in size
Chain of 5-hydroxytryptamine receptor 2A (Homo sapiens) (P28223 whole entry, looked up): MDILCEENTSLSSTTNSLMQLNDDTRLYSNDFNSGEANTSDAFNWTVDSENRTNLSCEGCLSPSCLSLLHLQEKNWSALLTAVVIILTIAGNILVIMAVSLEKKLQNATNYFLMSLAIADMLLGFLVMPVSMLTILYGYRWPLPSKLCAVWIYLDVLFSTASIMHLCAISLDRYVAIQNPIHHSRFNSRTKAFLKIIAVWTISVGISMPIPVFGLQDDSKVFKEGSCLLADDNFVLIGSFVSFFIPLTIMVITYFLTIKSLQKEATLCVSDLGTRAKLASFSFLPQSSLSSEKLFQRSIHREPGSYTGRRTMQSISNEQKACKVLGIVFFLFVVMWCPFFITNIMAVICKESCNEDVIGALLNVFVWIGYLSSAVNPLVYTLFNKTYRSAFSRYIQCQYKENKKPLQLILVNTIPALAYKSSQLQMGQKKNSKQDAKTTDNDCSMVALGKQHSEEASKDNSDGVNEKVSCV
Procedure, shortened: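 CHO cells stably expressing human HTR2A were plated for 18 h at 37 C, then loaded with calcium dye for 1 h. Compounds were preincubated 5 min at room temperature before DOI (4 nM solution) was added. Kinetic fluorescence was read for 3 min.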

[11] = target: 5-hydroxytryptamine receptor 2A (Homo sapiens) (UniProt P28223); test: 5-hydroxytryptamine receptor 2A (HTR2A) small molecule agonists, cell-based qHTS assay (AID 1963587); also: nearly all actives have a fitted effect of over 30% in size
Procedure, shortened: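 CHO cells stably expressing human HTR2A, plated 18 h, loaded with calcium dye 1 h at 37 C. Agonist mode: compounds added and intracellular calcium fluorescence recorded kinetically for 2 min at 1 sec intervals.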

[12] = target: Muscarinic acetylcholine receptor M1 (Homo sapiens) (UniProt P11229); test: Cholinergic receptor muscarinic 1 (CHRM1) small molecule antagonists, cell-based qHTS assay (AID 1963588); also: nearly all actives have a fitted effect of over 40% in size
Chain of Muscarinic acetylcholine receptor M1 (Homo sapiens) (P11229 whole entry, looked up): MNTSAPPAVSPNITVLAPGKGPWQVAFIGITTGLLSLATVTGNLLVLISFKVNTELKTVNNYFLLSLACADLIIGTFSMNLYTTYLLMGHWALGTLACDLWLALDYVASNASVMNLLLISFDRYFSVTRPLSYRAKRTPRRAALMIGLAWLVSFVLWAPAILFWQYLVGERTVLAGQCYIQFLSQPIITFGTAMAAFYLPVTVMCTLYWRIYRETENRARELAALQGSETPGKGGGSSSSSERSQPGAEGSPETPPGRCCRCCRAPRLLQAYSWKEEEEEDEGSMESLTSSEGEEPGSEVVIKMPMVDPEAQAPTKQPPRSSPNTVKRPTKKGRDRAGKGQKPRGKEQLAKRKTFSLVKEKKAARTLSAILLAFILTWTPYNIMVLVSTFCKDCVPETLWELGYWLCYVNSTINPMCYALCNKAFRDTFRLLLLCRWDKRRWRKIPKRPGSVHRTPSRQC
Procedure, shortened: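 Compounds were tested at 15 concentrations in three independent runs. Dye-loaded CHRM1-CHO cells were exposed 5 min at room temperature before stimulation by acetylcholine added at 50nM. Intracellular calcium was read kinetically on FDSS for 3 min.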

[13] = target: Muscarinic acetylcholine receptor M1 (Homo sapiens) (UniProt P11229); test: Cholinergic receptor muscarinic 1 (CHRM1) small molecule agonists, cell-based qHTS assay (AID 1963589); also: nearly all actives have a fitted effect of over 35% in size
Procedure, shortened: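 Fluorescent calcium dye reports M1 activation in stably transfected CHO cells. Compounds, 15 concentrations, added after 1 h dye loading at 37 C; kinetic reading at 1 sec intervals.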

[14] = cAMP Responsive Elements (CRE) small molecule agonists, cell-based qHTS assay (AID 1963590)
Procedure, shortened: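 Compound exposure lasted 3 h at 37 C/5% CO2 in CRE-bla HEK 293T cells grown in assay medium with 10% dialyzed FBS and 25 mM HEPES. Reporter signal came from LiveBLAzer B/G FRET substrate, 2 h, room temperature.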

[15] = cAMP Responsive Elements (CRE) small molecule antagonists, cell-based qHTS assay (AID 1963591; active = well fitted inhibition curve with a large enough effect in the signal ratio in the repeat runs, not every such curve was filed as active; the % refers to the signal ratio)
Procedure, shortened: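 Stimulation used NKH477 at a final 0.25 uM for 3 h in compound-treated CRE-bla HEK293T cells, seeded 18 h beforehand. Reporter activity was measured with LiveBLAzer B/G FRET substrate after 2 h at room temperature.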

[16] = target: Beta-2 adrenergic receptor (Homo sapiens) (UniProt P07550); test: Adrenergic beta2 receptor (ADRB2) small molecule antagonists, cell-based qHTS assay (AID 1963592); also: series mostly up to about 92 µM; nearly all actives have a fitted effect of over 50% in size
Chain of Beta-2 adrenergic receptor (Homo sapiens) (P07550 whole entry, looked up): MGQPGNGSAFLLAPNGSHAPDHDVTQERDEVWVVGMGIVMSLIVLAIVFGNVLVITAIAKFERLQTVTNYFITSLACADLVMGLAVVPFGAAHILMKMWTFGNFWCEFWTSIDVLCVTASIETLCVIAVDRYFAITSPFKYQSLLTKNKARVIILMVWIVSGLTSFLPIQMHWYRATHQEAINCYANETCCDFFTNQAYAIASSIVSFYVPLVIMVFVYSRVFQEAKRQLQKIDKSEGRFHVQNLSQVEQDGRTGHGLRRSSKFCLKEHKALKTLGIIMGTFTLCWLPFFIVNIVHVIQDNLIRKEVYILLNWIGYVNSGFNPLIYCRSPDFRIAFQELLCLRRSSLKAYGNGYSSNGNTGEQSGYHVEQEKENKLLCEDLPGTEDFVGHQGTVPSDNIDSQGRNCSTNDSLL
Procedure, shortened: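 Assay format: CHO-ADRB2 cells, 18-20hr seeding at 37C/5% CO2, then compound plus 1nM isoproterenol agonist mix for 0.5hr RT. Homogeneous time-resolved fluorescence cAMP detection after 1hr, expressed as 665/615 nm ratio.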

[17] = target: D(2) dopamine receptor (Homo sapiens) (UniProt P14416); test: Dopamine D2 receptor (DRD2) small molecule agonists, cell-based qHTS assay (AID 1963594); also: nearly all actives have a fitted effect of over 35% in size
Chain of D(2) dopamine receptor (Homo sapiens) (P14416 whole entry, looked up): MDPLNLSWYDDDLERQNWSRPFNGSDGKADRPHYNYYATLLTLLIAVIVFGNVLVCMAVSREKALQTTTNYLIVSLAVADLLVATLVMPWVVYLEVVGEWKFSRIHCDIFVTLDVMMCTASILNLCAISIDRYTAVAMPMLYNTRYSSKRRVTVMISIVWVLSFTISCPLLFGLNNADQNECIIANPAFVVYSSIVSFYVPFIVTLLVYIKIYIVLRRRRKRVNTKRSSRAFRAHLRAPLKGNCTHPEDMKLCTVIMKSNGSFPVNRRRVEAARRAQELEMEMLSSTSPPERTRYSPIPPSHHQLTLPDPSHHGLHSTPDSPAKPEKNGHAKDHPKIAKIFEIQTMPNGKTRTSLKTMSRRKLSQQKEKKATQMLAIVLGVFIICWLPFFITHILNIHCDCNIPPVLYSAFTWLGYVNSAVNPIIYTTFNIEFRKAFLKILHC
Procedure, shortened: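 HEK293 cells stably expressing human DRD2, pre-treated with PDE inhibitor Ro20-1724 (0.1 mM final) and compound 10 min at room temperature, then stimulated with NKH477 (200nM […]) for 30 min. cAMP read by HTRF (665/620 nm).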

[18] = target: D(2) dopamine receptor (Homo sapiens) (UniProt P14416); test: Dopamine D2 receptor (DRD2) small molecule antagonists, cell-based qHTS assay (AID 1963595; active = well fitted inhibition curve with a large enough effect in the signal ratio in the repeat runs, with a control signal flat; the % refers to the signal ratio)
Procedure, shortened: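 HEK293 cells stably expressing DRD2, preincubated with 0.1 mM Ro20-1724 and compounds 10 min, were stimulated with 200 nM NKH477 plus 12 nM quinpirole for 30 min at room temperature; cAMP measured by HTRF (665/620 nm).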

[19] = target: Beta-2 adrenergic receptor (Homo sapiens) (UniProt P07550); test: Adrenergic beta2 receptor (ADRB2) small molecule agonists, cell-based qHTS assay (AID 1963593);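 also: CHO cells stably overexpressing human ADRB2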
Procedure, shortened: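 CHO cells stably over-expressing ADRB2 were plated overnight at 37C, then dosed with compounds plus a stimulation mix containing 100uM IBMX and 25uM Ro-20-1724 for 0.5hr at room temperature. cAMP was measured by HTRF competition, 1hr.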

[20] = target: KiSS-1 receptor (Homo sapiens) (UniProt Q969F8); test: Human kisspeptin (KISS1R) small molecule agonists, calcium flux assay in KISS1R-HEK293 cells (AID 1920064; active = well fitted curve in the direction sought with a large enough effect in the repeat runs; an effect the other way counts as inactive or inconclusive)
Chain of KiSS-1 receptor (Homo sapiens) (Q969F8 whole entry, looked up): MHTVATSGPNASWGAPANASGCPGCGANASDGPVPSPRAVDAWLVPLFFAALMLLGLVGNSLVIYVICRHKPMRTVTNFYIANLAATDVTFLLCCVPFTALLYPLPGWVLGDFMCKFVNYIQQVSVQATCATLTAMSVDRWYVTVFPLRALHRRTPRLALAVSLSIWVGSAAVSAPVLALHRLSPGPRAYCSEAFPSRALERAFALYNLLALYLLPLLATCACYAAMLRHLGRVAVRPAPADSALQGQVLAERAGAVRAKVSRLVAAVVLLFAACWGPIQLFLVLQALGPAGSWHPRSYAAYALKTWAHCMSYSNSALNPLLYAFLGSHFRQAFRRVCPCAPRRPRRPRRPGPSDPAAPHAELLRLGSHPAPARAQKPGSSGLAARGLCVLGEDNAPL
Procedure, shortened: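 Concentration-response testing used 15 concentrations in triplicate on human KISS1R-expressing HEK293 cells. Calcium-dependent fluorescence (Ex/Em 480/540) was followed kinetically for 3 min after compound transfer.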
% is scaled to controls: 0 for no effect and ±100 for the full control effect.

CC1=C(C(=O)O)N2C(=O)[C@@H](NC(=O)[C@H](N)c3ccc(O)cc3)[C@H]2SC1
inactive: Potency [1] | Potency [2] | Potency [3] | Potency [4] | Potency [5] | Potency [6] | Potency [7] | Potency [8] | Potency [9] | Potency [10] | Potency [11] | Potency [12] | Potency [13] | Potency [14] | Potency [15] | Potency [16] | Potency [17] | Potency [18]

CCCCC(CC)COC(=O)c1ccccc1C(=O)O (configuration not stated)
inactive: Potency [1] | Potency [2] | Potency [3] | Potency [6] | Potency [7] | Potency [11]

C[C@]12C(=O)OC(=O)[C@H]1[C@H]1C=C[C@@H]2C1
inactive: Potency [1] | Potency [2] | Potency [3] | Potency [4] | Potency [5] | Potency [7] | Potency [8] | Potency [9] | Potency [10] | Potency [11] | Potency [12] | Potency [13] | Potency [14] | Potency [15] | Potency [16] | Potency [17] | Potency [18]

O=C(Oc1ccccc1)Oc1ccccc1
inactive: Potency [1] | Potency [2] | Potency [3] | Potency [4] | Potency [5] | Potency [6] | Potency [7] | Potency [8] | Potency [9] | Potency [11] | Potency [12] | Potency [13] | Potency [14] | Potency [16] | Potency [17] | Potency [18]

CS(C)=O
inactive: Potency [1] | Potency [2] | Potency [3] | Potency [4] | Potency [5] | Potency [7] | Potency [8] | Potency [9] | Potency [14] | Potency [15] | Potency [16] | Potency [17] | Potency [18]

COc1nc(N)nc2c1ncn2[C@@H]1O[C@H](CO)[C@@H](O)[C@@H]1O
inactive: Potency [1] | Potency [2] | Potency [3] | Potency [4] | Potency [5] | Potency [6] | Potency [7] | Potency [8] | Potency [9] | Potency [10] | Potency [11] | Potency [12] | Potency [16] | Potency [19] | Potency [17]

C=C/C=C/C=C/CCCCC
inactive: activity change, negative = cytotoxicity [1] 4.28% [at 19 µM] | activity change [2] 0.656% [at 11.8 µM, active compounds read high] | activation [3] 0.367% [at 11.8 µM] | activation [4] -4.49% [at 13.5 µM] | activation [5] 0.431% [at 13.6 µM] | activity change, negative = cytotoxicity [6] 1.88% [at 13.5 µM] | activity change, negative = cytotoxicity [7] -6.94% [at 13.5 µM] | activity change, negative = cytotoxicity [8] -4.28% [at 13.5 µM] | activation [9] -3.72% [at 13.5 µM] | activity, negative = inhibition [10] -10.4% [at 12.7 µM] | activation [11] -2.6% [at 15.9 µM] | activity, negative = inhibition [12] 25.8% [at 12.6 µM] | activation [13] 0.27% [at 15.8 µM] | activation [14] 0.016% [at 19 µM] | activity change, negative = inhibition [15] 0.0574% [at 18.9 µM] | activity change, negative = inhibition [16] 4.38% [at 19 µM] | activation [17] -0.0392% [at 19 µM] | activity change, negative = inhibition [18] -7.54% [at 18.9 µM]

Cc1cc(O)c2ccccc2c1O
inactive: Potency [2] | Potency [3] | Potency [4] | Potency [5] | Potency [6] | Potency [9] | Potency [10] | Potency [11] | Potency [12] | Potency [13] | Potency [16] | Potency [17] | Potency [18]
active: Potency [1] 13.3 µM

O=C(C(=O)c1ccc(Br)cc1)c1ccc(Br)cc1
inactive: activity change, negative = cytotoxicity [1] -1.93% [at 19 µM] | activity change [2] 0.0439% [at 11.8 µM, active compounds read high] | activation [3] -0.382% [at 11.8 µM] | activation [4] -9.98% [at 13.5 µM] | activation [5] -6.75% [at 13.6 µM] | activity change, negative = cytotoxicity [6] -13.3% [at 13.5 µM] | activity change, negative = cytotoxicity [8] -2.62% [at 13.5 µM] | activity, negative = inhibition [10] 10.2% [at 12.7 µM] | activation [11] 2.38% [at 15.9 µM] | activity, negative = inhibition [12] 5.04% [at 12.6 µM] | activation [13] -0.452% [at 15.8 µM] | activation [14] -0.367% [at 19 µM] | activity change, negative = inhibition [15] -9.38% [at 18.9 µM] | activation [17] -0.026% [at 19 µM]

CC(C)(C)C1CCC(CC2=C(O)c3ccccc3C(=O)C2=O)CC1 (configuration not stated)
active: Potency [1] 29.8 µM
inactive: Potency [2] | Potency [3] | Potency [4] | Potency [5] | Potency [6] | Potency [7] | Potency [8] | Potency [10] | Potency [11] | Potency [12] | Potency [13] | Potency [15] | Potency [16] | Potency [17] | Potency [18]

O=C1NC(=O)[C@@H]2CC=CC[C@H]12
inactive: Potency [1] | Potency [2] | Potency [3] | Potency [4] | Potency [5] | Potency [6] | Potency [7] | Potency [10] | Potency [11] | Potency [13] | Potency [16] | Potency [19] | Potency [17] | Potency [18]

CCOC(=O)CC(=O)C(=O)OCC
inactive: Potency [1] | Potency [20] | Potency [3] | Potency [4] | Potency [5] | Potency [6] | Potency [7] | Potency [8] | Potency [9] | Potency [10] | Potency [11] | Potency [12] | Potency [13] | Potency [14] | Potency [15] | Potency [16]
